Source: PubChem
Vc quorum ag: induces V. cholerae light production without autoinducers. V. cholerae BH1578 lux reporter, luminescence, 6 h. activation, % at 18.7 µM. actives 0.16% (n = 350,000). AID 588436; in the data active means activation mostly above about 9.7%, no sharp cut-off
FBA Mtb inh: inhibitors of M. tuberculosis fructose-bisphosphate aldolase; P9WQA3; purified M. tuberculosis FBA, fluorescence read-out; inhibition, % at 1 µM; actives 2.3% (n = 360,000); AID 588726; in the data active means inhibition above about 27%;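 further: 0% = vehicle and 100% = reference inhibitor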
Target sequence (P9WQA3 whole entry, looked up): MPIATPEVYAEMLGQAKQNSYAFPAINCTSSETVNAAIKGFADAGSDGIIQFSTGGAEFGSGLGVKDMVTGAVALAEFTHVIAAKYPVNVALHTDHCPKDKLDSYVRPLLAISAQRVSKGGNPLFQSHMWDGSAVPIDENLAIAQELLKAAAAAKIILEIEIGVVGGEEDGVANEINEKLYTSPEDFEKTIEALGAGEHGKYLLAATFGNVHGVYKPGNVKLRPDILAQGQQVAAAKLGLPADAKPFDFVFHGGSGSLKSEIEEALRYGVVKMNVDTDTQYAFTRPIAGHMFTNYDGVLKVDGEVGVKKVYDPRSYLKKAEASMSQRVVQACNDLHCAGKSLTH
CCHFV vOTU inh: CCHFV vOTU protease inhibition; Pep-AMC fluorescence; inhibition, % at 11.5 µM; actives 0.55% (n = 370,000); AID 651958; further: 0% = vehicle wells with enzyme and 100% = no enzyme wells
GDH-TPI inh: GDH-TPI coupled enzyme inhibition counter-screen; AID 588335; GDH-TPI coupled enzyme counterscreen, NADH absorbance; actives 1.2% (n = 360,000); inhibition, % at 4.8 µM;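 further: 0% = DMSO wells and 100% = wells lacking the enzyme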
* marks the source's active call; other numbers are inactive results; i = inactive; / = no result given; + = active, no number. This is a sample that favours compounds with a hit; in the whole collection about 3.9% have one here. Unless noted, no stated cut-off is given here; in the data, active means inhibition above about 30%; inactive means the rest.

SMILES | Vc quorum ag | FBA Mtb inh | CCHFV vOTU inh | GDH-TPI inh
COc1cccc(CNC(=O)C2CCCN(S(=O)(=O)c3c(C)noc3/C=C/N(C)C)C2)c1 (centres undefined) | -11 | 0 | 8 | 34*
O=C(CCc1c[nH]c2ccccc12)N/N=C/c1ccc2c(c1)OCO2 | 0 | -1 | 20 | 38*
O=C(N/N=C/c1ccc(Br)o1)c1ccc2c(c1)OCCO2 | 0 | 1 | 18 | 41*
Fc1ccc(/C=N/Nc2ncnc3nc[nH]c23)cc1F | 0 | -1 | -2 | 42*
Cc1ccc2nc(C)cc(Nc3ccc4c(c3)OCCO4)c2c1 | i | 3 | 5 | 33*
O=C(c1ccc([N+](=O)[O-])cc1)N1CCN(Cc2ccccc2[N+](=O)[O-])CC1 | 1 | -3 | 3 | 5
CC(C)(C)C(=O)Nc1ccc(S(=O)(=O)N2CCCC2)cc1 | -1 | 182* | 0 | 6
Cc1c(Cc2ccccc2)c(=O)oc2cc(OCC(=O)N3CCC(C(N)=O)CC3)ccc12 | -1 | 124* | -74 | 16
N#Cc1nc(-c2ccccc2)oc1NCC1CCCO1 (centres undefined) | 0 | 171* | -54 | 6
CC(=O)C(Sc1nn(C)c(=S)s1)C(=O)Nc1ccccc1 (centres undefined) | 25* | -1 | 7 | 14
Cc1ccc(/C=N\NC(=O)/C(=C\Nc2nccc(C)n2)NC(=O)c2ccccc2)cc1 | i | -4 | 12 | 95*
CCOC(=O)/C(=C/c1c(C)n(C)c2ccc([N+](=O)[O-])cc12)C(C)=O | 0 | -8 | 5 | 31*
CC(C)c1ccc(/C=N/Nc2ccc(C(=O)O)cc2)cc1 | 2 | -1 | 22 | 31*
O=C(NC1CCCCC1)N1Cc2cc(-c3cccc(F)c3)ccc2-n2nncc2C1 | / | 1 | 2 | /
C=C1[C@@H](C)C2[C@H](Cc3ccccc3)NC(=O)[C@]23[C@H](OC(C)=O)/C=C/[C@@](C)(O)C(=O)[C@@H](C)C/C=C/[C@H]3[C@@H]1O (some centres undefined) | / | / | -2 | /
COc1ccc2c(c1)/C(=C\c1cccc(/C=C3/C(=O)Nc4ccc(OC)cc43)n1)C(=O)N2 | -1 | -1 | -15 | 33*
FC(F)(F)c1ccccc1C(C#Cc1ccccc1)NCc1ccc2c(c1)OCO2 (centres undefined) | / | / | 8 | /
Cc1nc2c(C(=O)N3CCN(c4ccccn4)CC3)cnn2c(C)c1Cc1cccc(Cl)c1 | i | 3 | 17 | 1
CO[C@H]1C=CO[C@@]2(C)Oc3c(C)c(O)c4c(O)c(c(C=NN5CCN(C)CC5)c(O)c4c3C2=O)NC(=O)C(C)=CC=C[C@H](C)[C@H](O)[C@@H](C)[C@@H](O)[C@@H](C)[C@H](OC(C)=O)[C@@H]1C | i | -13 | 23 | 40*
CC[C@@H](C)[C@H](C(CC(=O)N1CCCC1[C@@H](OC)[C@H](C)C(=O)N[C@H](Cc1ccccc1)c1nccs1)OC)N(C)C(=O)[C@H](NC(=O)[C@@H](C(C)C)N(C)C)C(C)C (some centres undefined) | i | 0 | 10 | 11
COCCn1c(SCC(=O)NC2CCCCC2)nc2c(c1=O)SCC2 | i | -1 | 0 | 6
Cc1cc(C)c(S(=O)(=O)/N=C2/C=C(Sc3ncn[nH]3)C(=O)c3ccccc32)cc1C | -3 | -2 | 118* | 7
O=C(NN=Cc1ccc(OC(F)F)cc1)c1ccc(NS(=O)(=O)c2cccs2)cc1 | 0 | 0 | 19 | 33*
CCOC(=O)c1oc2nc(CC(C)C)c3c(c2c1N)CCCC3 | 0 | 137* | -43 | 0
Cc1cc(NC(=O)CSC2=Nc3ccccc3C3=NC(Cc4ccccc4)C(=O)N23)n[nH]1 (centres undefined) | 26* | 3 | 8 | 2
SMILES | Vc quorum ag | FBA Mtb inh | CCHFV vOTU inh | GDH-TPI inh
COCc1nnc(NC(=O)c2ccc(S(=O)(=O)N3CCCc4ccccc43)cc2)o1 | 0 | -1 | 2 | 5
Cc1ccc(S(=O)(=O)Nc2nc3ccccc3nc2NCC2CCCO2)cc1C (centres undefined) | -1 | 19 | 1 | 33*
O=C(NCC(=O)N(Cc1cccs1)C(C(=O)NC1CCCC1)c1cccnc1)c1ccco1 (centres undefined) | 1 | 117* | 8 | -3
CC(=O)c1ccc(N2CCN(C(=O)c3cc(-c4cccnc4)nc4ccc(Br)cc34)CC2)cc1 | 0 | 1 | -11 | 46*
COc1ccc2cc(/C=N/NC(=O)CN(c3ccccc3C)S(=O)(=O)c3ccccc3)c(Cl)nc2c1 | i | 6 | -3 | 2
Cc1ccc2nc(N=C(N)N)nc(C)c2c1 | i | 3 | 1 | 1
Cc1ccc(/C=C(\C#N)C(=O)NCc2ccco2)o1 | i | -4 | 2 | 5
Cc1nn(-c2ccccc2)c(C)c1NC(=O)COC(=O)c1ccccc1 | -1 | -4 | -10 | 6
COC(=O)c1c(-c2ccc(OC)cc2)oc2ccccc12 | -3 | 134* | -29 | 18
Cc1cnc(C(=O)OCC(=O)C23CC4CC(CC(C4)C2)C3)cn1 | i | -1 | -11 | 11
O=C1c2cccc3cccc(c23)C(=O)N1c1ccncc1 | / | 26 | -7 | 9
O=C(OCc1nnc(-c2ccccc2)o1)c1cc(Cl)ccc1[N+](=O)[O-] | -1 | 6 | 5 | 0
COC(=O)c1sc(N/N=C/c2ccc(C(C)C)cc2)nc1C | -1 | 0 | -2 | 13
O=[N+]([O-])c1cc(C(F)(F)F)ccc1NCCCCNS(=O)(=O)c1ccc2ccccc2c1 | 0 | -6 | 14 | 2
COc1ccc(-c2nc(C#N)c(N3CCCCCC3)o2)cc1 | i | 194* | -45 | 17
O=C1/C(=C/c2cccnc2)SC(=S)N1NS(=O)(=O)c1ccccc1 | i | 0 | 8 | 34*
Cc1nc2ccccc2c(=O)n1/N=C/c1ccc(O)cc1O | -1 | 1 | 6 | 25
CCCCN(CCO)c1ncnc2sc(-c3ccccc3)cc12 | 6 | 14 | 19 | 31*
Cc1c(C)c(C)c2[nH]c(-c3ccc4c(c3)OCO4)nc2c1C | -1 | 173* | / | 3
CCOP(=O)(OCC)c1nc(-c2cccc3ccccc23)oc1NCCc1ccc(OC)cc1 | i | 168* | -167 | 7
CCCS(=O)(=O)c1nc(S(=O)(=O)c2ccc(C)cc2)c(N2CCC3(CC2)OCCO3)s1 | 0 | 0 | 8 | 6
Cc1ccc(NC(=O)c2cc([N+](=O)[O-])ccc2N2CCOCC2)cc1C | -1 | -2 | 19 | 10
CC1=NN(C(N)=S)C(=O)C1N=Nc1ccc(Br)cc1 (centres undefined) | i | -2 | 10 | 5
CCCCOc1ccc(C2OC34CCCCC3C(C#N)(C#N)C2(C#N)C(=N)O4)cc1 (centres undefined) | i | 73* | / | -3
COc1cc(-c2csc(CCn3nc(C)cc3C)n2)cc(OC)c1OC | i | 1 | -2 | 2
SMILES | Vc quorum ag | FBA Mtb inh | CCHFV vOTU inh | GDH-TPI inh
CCN(CC)C(=O)CN1CCN(c2ncccn2)CC1 | 0 | -1 | -18 | 12
O=C(N=Nc1c(O)[nH]c2ccccc12)c1ccccc1NS(=O)(=O)c1cccs1 | 0 | -4 | -4 | 34*
COC(=O)C12CCc3c(ccc4cc(OC)ccc34)C1=CC(=O)C2 (centres undefined) | -1 | + | -334 | 45*
Cc1nn(C(C)(C)C)c(NC(=O)c2ccccc2)c1C#N | i | 0 | -17 | 16
O=c1oc2cc(Oc3c([N+](=O)[O-])cc(C(F)(F)F)cc3[N+](=O)[O-])ccc2c2c1CCCC2 | 0 | + | -19 | 22
Cc1ccc(/C(O)=C2/C(=O)C(=O)N(CCN3CCOCC3)C2c2cccnc2)cc1 (centres undefined) | 0 | -1 | 0 | 33*
